# According to PubChem BioAssay AID574 (The Scripps Research Institute Molecular Screening Center, 2007):
# Hit rate of the full screen: of about 65,000 compounds, about 450 (0.69%) were called active. Shown is part of a subset that was picked to be rich in actives. A number with no mark means an inactive call.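 Rule for the calls: active = activation above a set limit, the screen-wide mean activation plus 3 SD (cut at about 8.5% in these data); inactive = the rest.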
# Target: 5-hydroxytryptamine receptor 1E (Homo sapiens) (UniProt P28566)
# Sequence (P28566 whole entry, looked up): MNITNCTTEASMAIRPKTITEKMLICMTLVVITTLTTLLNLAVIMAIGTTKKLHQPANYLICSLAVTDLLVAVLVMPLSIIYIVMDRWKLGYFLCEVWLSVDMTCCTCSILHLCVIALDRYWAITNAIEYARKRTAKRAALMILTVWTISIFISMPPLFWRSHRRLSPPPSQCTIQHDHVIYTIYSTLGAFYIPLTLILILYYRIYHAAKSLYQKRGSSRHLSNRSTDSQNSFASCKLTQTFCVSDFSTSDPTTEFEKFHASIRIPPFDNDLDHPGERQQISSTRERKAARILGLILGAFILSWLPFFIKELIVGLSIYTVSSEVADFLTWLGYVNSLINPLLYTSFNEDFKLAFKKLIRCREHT
# Assay: activation of human serotonin 5HT1E receptor – cell-based, HTS, primary screen (AID 574);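 note: 100% = positive control agonist at 1 µM giving full maximal response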
# Details: CHO 5-HT1E Ga15 NFAT-bla reporter, FRET; at 6 µM; stronger effect = higher value; 0% DMSO wells, 100% control agonist wells
row,Structure (SMILES),activation
1,CCOc1ccc(NC(=O)N2CCN(CC)CC2)cc1,-0.5%
2,Nc1nnnn1/N=C/c1cccs1,-0.8%
3,Cc1cc(=O)cc(C)[nH]1,33.2% (active)
4,Cc1nnc(SCC(=O)N2CCc3ccccc32)n1-c1ccccc1,-0.4%
5,O=C(COc1ccccc1)NCc1ccc2c(c1)OCO2,-0.5%
6,O=S(=O)(c1ccc(OCC(O)CN2CCN(c3ccccc3Cl)CC2)cc1)N1CCOCC1 (centres undefined),1.6%
7,COC(=O)COc1ccc(S(=O)(=O)N2CCOCC2)cc1,-0.6%
8,CCOC(=O)C1(c2ccccc2)NC(c2ccc(N(C)C)cc2)C2C(=O)N(C)C(=O)C21 (centres undefined),0.7%
9,CCOC(=O)CSc1nnc(CNC(=O)Cc2ccccc2)n1-c1ccccc1OC,-0.7%
10,CCn1c(CNc2ccc(OC)cc2)nnc1SCC(=O)c1ccc(OC)cc1,0.6%
11,CCOC(=O)N1CCN(C(=O)c2cnc3n(c2=O)CCS3)CC1,4.1%
12,CCOc1c(OC)cc(C2C(C#N)=C(N)Oc3n[nH]c(-c4ccncc4)c32)cc1OC (centres undefined),0.7%
13,Cc1cc(C(=O)COC(=O)c2cccs2)c(C)n1-c1c(C)n(C)n(-c2ccccc2)c1=O,-0.2%
14,Cc1cn(COC/C=C/c2ccccc2)c(=O)[nH]c1=O,0.2%
15,CCc1c(C)sc(NC(=O)c2ccc(Br)o2)c1C(=O)OC,0.2%
16,CCOCC(=O)NCc1ccc2c(c1)cc(C)n2C,0.7%
17,Cc1nc2c(-c3ccccc3)c(C)[nH]n2c(=O)c1Cl,-0.7%
18,COc1cccc(-c2nc3n(n2)C(c2ccccc2Cl)C(C(N)=O)=C(C)N3)c1 (centres undefined),-0.2%
19,Cc1c2cnn(-c3ccccc3)c(=O)c2c(C)n1CCCC(=O)N1CCN(C)CC1,1%
20,Cc1nc(NCCN)c(C#N)c2c1COC(C)(C)C2,-0.4%
21,Cn1c(NC(=O)c2ccco2)c(-c2ccccc2Cl)c(=O)c2ccccc21,0.2%
22,CC1(C)C/C(=C(/C#N)C(N)=O)CCO1,-0.1%

row,Structure (SMILES),activation
1,Cc1cnc(C(=O)OCC(=O)Nc2ccc(Cl)cc2Cl)cn1,0.2%
2,O=C(Nc1ccccc1)N(Cc1cccnc1)Cc1ccco1,10.7% (active)
3,O=C1NC(c2ccncc2)Nc2sc3c(c21)CCCC3 (centres undefined),0.1%
4,CCN(CC)P(=O)(C(NC(=O)OC)C(F)(F)C(F)(F)C(F)(F)C(F)F)N(CC)CC (centres undefined),0.8%
5,O=C(CCn1c(=S)[nH]c2ccccc2c1=O)NCCCN1CCCC1=O,-0.3%
6,CC1(C)CN=C(N2CCN(c3ncnc4sc5c(c34)CCCC5)CC2)S1,-0.6%
7,COc1cccc(OCC(O)CN2CCN(CCO)CC2)c1 (centres undefined),-0.1%
8,COc1ccc(S(=O)(=O)Nc2c(C)n(C)n(-c3ccccc3)c2=O)cc1,-1.6%
9,CCOC(=O)CSc1nc2sc3c(c2c(=O)[nH]1)CC(C)(C)OC3,-0.1%
10,CCCN(c1ccc(C(C)C)cc1)S(=O)(=O)c1c(C)[nH]c(=O)[nH]c1=O,-0.3%
11,Cc1ccc(C(C(=O)NCc2ccco2)N(CC2CCCO2)C(=O)Cn2nnc3ccccc32)cc1 (centres undefined),0.3%
12,COC(=O)C(C)C1Sc2ccccc2NC1=O (centres undefined),0.6%
13,CSc1nc2ccc(S(=O)(=O)N3CCc4ccccc43)cc2s1,0.9%
14,CS(=O)(=O)N(C(=O)NC(=O)NC1CCS(=O)(=O)C1)C1CCCCC1 (centres undefined),0.1%
15,Cc1cc(C)c(C)c(S(=O)(=O)Nc2ccc(O)cc2)c1C,-0.5%
16,CCSc1nc(=S)n(CC)c(C)c1C(C)=O,-0.3%
17,Cc1ccc(C(=O)NCCNS(=O)(=O)c2ccccc2)cc1,-1.7%
18,O=C(c1ccc2c(c1)C(=O)N(c1ccc(Cl)cc1)C2=O)N1CCN(c2ccccn2)CC1,0.4%
19,Cc1ccc(-c2cc(C(F)(F)F)n3nc(C(=O)N4CCCC4)cc3n2)cc1,0.8%
20,COc1ccc(N2C(=O)CCC(C(=O)Nc3ccccn3)C2c2ccc(OC)c(OC)c2)cc1 (centres undefined),2.5%
21,Cn1c(CN2CCOCC2)nc2cc(NC(=O)c3ccc(Cl)cc3)ccc21,0.6%
22,Cc1cccc(N2CCN(Cc3c(C)n(C)n(-c4ccccc4)c3=O)CC2)c1C,41.4% (active)

row,Structure (SMILES),activation
1,Cc1nc2ccc(NC(=O)N3CCC(c4ccccc4)C3)cc2nc1C (centres undefined),-0.6%
2,Cn1nc(-c2ccc(N3CCOCC3)c(NC(=O)c3ccccc3)c2)c2ccccc2c1=O,-1%
3,CCn1c(=O)cc(OCC(=O)NCCCN2CCN(c3cccc(Cl)c3)CC2)c2ccccc21,7.6%
4,CCCS(=O)(=O)N1CCCC(C(=O)NCc2ccco2)C1 (centres undefined),0.6%
5,O=C(CN(Cc1ccccc1)C(=O)c1ccc2c(c1)OCCO2)NCc1ccc2c(c1)OCO2,-1.2%
6,COc1ccc(S(=O)(=O)Nc2ccc3c(c2)OCO3)cc1Cl,-1.3%
7,O=C(O)C1CCN1C1CCCCC1 (centres undefined),-0.7%
8,CC(C)(C)OC(=O)c1c(N)n(CCCN2CCCC2=O)c2nc3ccccc3nc12,2.2%
9,O=C(CCn1c(=O)[nH]c2ccccc2c1=O)NCCCN1CCN(c2cccc(Cl)c2)CC1,11.7% (active)
10,CCCCC(CCC(=O)Nc1ccc(C(=O)OCC)cc1)C(=O)O (centres undefined),-0.3%
11,FC(F)(F)c1cc(-c2cccs2)nc(NCc2ccco2)n1,-1.9%
12,CCOc1ccccc1C1C(C(=O)OC)=CN(C)C=C1C(=O)OC,7.1%
13,Fc1ccccc1CCNc1nnnn1-c1ccccc1,-0.5%
14,COCCCNC(=O)COc1cc(C)c(Cl)c(C)c1,-0.3%
15,COc1cccc2cc(C(=O)N(C)C)c(=O)oc12,0.2%
16,CCCc1nnc(NC(=O)c2cc(OC)cc(OC)c2)s1,0.7%
17,Cc1ccc2nc(-c3ccc(SCC(=O)Nc4cc(C)on4)nc3)[nH]c2c1,-0.4%
18,CCC(=O)Nc1ccccc1N1CCN(S(C)(=O)=O)CC1,-0.7%
19,COc1ccccc1-n1cnc2cc(C(=O)NCC3CCCO3)ccc21 (centres undefined),0%
20,CCn1c(=N)c(S(=O)(=O)c2ccc(F)cc2)cc2c(=O)n3ccccc3nc21,4.4%
